Laboratory results as given in PubChem BioAssay.
A number with no mark means an inactive call. For some of these results: Entries with a potency or affinity are not part of this list. Calls of active or inactive are those of the source. Unless noted, no rule for the calls is given here.

How the values were obtained:
[1] = antimalarial activity against Dd2 strain (AID 2302;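 active = growth inhibition above 50% at the single 2 µM test dose, taken to imply half-maximal potency below 2 µM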;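 also: 0% = DMSO untreated growth and 100% = chloroquine plus artemisinin killed control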); settings: P. falciparum Dd2 in RBCs, LDH growth readout, 72 h; at 2 µM; stronger effect = higher value
[2] = human hepatoma cell viability loss – ATP luminescence, cytotoxicity control for P. falciparum antimalarial project, primary screen (AID 2303;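 active = inhibition above 50%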;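 also: 0% = DMSO wells and 100% = digitonin-killed cells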); settings: HepG2 viability, 24-48 h, at 10 µM, stronger effect = higher value
[3] = target: L-lactate dehydrogenase (Plasmodium falciparum (isolate CDC / Honduras)) (UniProt Q27743); experiment: PfLDH activity inhibition – cell lysate, 3D7 strain, counter-screen for P. falciparum growth inhibition project (AID 2304);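 also: 0% = vehicle and 100% = reference inhibitor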; settings: P. falciparum 3D7 crude extract, LDH APAD/NBT absorbance; at 2 µM; stronger effect = higher value
[4] = inhibition of 3D7 malaria parasite growth – strain 3D7 (AID 2306);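 also: 0% = DMSO wells and 100% = chloroquine plus artemisinin control wells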; settings: P. falciparum 3D7 erythrocytic growth, LDH absorbance, 72 h; at 2 µM; stronger effect = higher value
[5] = target: Calcium-dependent protein kinase 1 (Plasmodium falciparum (isolate 3D7)) (UniProt P62344); experiment: PfCDPK1 kinase inhibitors, biochemical, TCAMS library (AID 1159585; cut-off not given, nearly all actives have IC50 up to about 0.98 µM;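 also: inhibitors leave more ATP so luminescence rises with inhibition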); settings: recombinant PfCDPK1, Kinase-Glo ATP depletion luminescence
[6] = target: Plasmodium falciparum protein kinase 6 (PK6, PF3D7_1337100) (UniProt Q8IDW1); experiment: PfPK6 kinase inhibitors, biochemical, TCAMS library (AID 1159586); settings: recombinant PfPK6, Kinase-Glo ATP depletion luminescence
[7] = target: Protein kinase 7 (PK7), Plasmodium falciparum 3D7 (PF3D7_0213400) (UniProt Q7YTF7); experiment: inhibition of Plasmodium PK7 catalytic activity – biochemical, TCAMS antimalarial set, Kinase-Glo luminescence (AID 1159587); settings: recombinant PfPK7, Kinase-Glo ATP depletion luminescence
[8] = target: Calcium-dependent protein kinase 4 (Plasmodium falciparum (isolate 3D7)) (UniProt Q8IBS5); experiment: PfCDPK4 kinase inhibitors, biochemical, TCAMS library (AID 1159588; cut-off not given, nearly all actives have IC50 up to about 0.91 µM); settings: recombinant PfCDPK4, Kinase-Glo ATP depletion luminescence
Calcium-dependent protein kinase 4 (Plasmodium falciparum (isolate 3D7)), sequence (Q8IBS5 whole entry, looked up): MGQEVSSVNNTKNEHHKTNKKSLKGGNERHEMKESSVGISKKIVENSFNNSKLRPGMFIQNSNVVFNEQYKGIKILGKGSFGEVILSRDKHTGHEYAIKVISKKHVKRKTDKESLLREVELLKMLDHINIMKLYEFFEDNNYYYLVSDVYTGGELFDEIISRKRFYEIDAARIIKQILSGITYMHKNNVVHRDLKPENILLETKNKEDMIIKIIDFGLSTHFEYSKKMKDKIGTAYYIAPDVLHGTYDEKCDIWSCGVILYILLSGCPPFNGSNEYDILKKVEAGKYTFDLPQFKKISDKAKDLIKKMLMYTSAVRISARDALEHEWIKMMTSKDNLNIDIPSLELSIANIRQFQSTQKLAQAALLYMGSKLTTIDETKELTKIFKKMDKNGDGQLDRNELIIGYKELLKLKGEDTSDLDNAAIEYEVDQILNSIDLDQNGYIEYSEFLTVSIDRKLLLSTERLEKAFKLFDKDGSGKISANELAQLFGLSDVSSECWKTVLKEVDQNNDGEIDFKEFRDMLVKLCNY

Plasmodium falciparum protein kinase 6 (PK6, PF3D7_1337100), sequence (Q8IDW1 1-305): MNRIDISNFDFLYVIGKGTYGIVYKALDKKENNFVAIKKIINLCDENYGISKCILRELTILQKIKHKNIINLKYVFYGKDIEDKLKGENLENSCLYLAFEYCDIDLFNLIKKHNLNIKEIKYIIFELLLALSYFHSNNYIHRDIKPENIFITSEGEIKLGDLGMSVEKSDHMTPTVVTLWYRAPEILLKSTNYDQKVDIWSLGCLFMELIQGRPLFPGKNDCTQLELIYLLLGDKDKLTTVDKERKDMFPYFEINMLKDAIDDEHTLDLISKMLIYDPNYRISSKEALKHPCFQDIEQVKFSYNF
Calcium-dependent protein kinase 1 (Plasmodium falciparum (isolate 3D7)), sequence (P62344 whole entry, looked up): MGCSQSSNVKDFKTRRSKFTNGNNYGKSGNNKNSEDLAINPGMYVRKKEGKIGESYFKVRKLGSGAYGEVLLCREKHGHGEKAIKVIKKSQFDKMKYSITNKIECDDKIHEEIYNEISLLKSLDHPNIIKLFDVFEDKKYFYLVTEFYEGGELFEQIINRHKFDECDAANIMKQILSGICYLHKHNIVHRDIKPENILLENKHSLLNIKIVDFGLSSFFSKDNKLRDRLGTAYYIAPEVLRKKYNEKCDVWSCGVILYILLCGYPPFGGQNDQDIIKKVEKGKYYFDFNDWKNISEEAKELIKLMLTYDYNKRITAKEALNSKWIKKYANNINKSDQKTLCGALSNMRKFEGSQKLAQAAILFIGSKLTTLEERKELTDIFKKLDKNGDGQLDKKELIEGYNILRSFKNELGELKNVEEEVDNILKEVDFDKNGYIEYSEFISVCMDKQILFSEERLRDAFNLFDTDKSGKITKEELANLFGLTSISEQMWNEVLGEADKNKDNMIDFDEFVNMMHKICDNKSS
L-lactate dehydrogenase (Plasmodium falciparum (isolate CDC / Honduras)), sequence (Q27743 whole entry, looked up): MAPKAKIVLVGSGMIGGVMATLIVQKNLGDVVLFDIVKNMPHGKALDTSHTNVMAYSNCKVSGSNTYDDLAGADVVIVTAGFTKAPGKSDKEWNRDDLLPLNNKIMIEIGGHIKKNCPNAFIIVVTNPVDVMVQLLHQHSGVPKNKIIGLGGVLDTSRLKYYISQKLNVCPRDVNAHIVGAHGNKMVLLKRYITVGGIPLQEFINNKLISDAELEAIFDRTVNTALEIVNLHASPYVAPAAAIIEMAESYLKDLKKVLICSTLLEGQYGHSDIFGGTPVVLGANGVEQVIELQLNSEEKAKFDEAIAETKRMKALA
Protein kinase 7 (PK7), Plasmodium falciparum 3D7 (PF3D7_0213400), sequence (Q7YTF7 1-343): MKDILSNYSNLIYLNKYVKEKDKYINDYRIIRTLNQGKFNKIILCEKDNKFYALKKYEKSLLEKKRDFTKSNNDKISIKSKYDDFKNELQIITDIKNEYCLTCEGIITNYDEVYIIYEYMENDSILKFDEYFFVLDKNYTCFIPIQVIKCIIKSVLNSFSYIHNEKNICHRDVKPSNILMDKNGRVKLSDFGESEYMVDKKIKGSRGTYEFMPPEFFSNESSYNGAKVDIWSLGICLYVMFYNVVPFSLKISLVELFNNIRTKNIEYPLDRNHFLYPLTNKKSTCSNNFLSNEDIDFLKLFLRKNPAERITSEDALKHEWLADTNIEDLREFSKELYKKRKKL

Row | Structure (SMILES) | growth inhibition [1] | inhibition [2] | inhibition [3] [%] | growth inhibition [4] | outcome [5] | outcome [6] | outcome [7] | outcome [8]
1 | Cc1cc(N[C@@H](Cc2ccccc2)C(=O)NCc2cccs2)nc(NCCOc2ccccc2)n1 | 31% | 2% | -3 | 93% (active) | inactive | inactive | inactive | inactive
2 | CC1CCC(NCc2c(O)ccc3ccccc23)CC1 (stereo not drawn) | 77% (active) | 13% | -1 | 95% (active) | inactive | inactive | inactive | inactive
3 | O=C(Nc1ccccc1)c1cccc(Nc2nccc(Nc3ccc(Oc4ccccc4)cc3)n2)c1 | 11% | 6% | -1 | 98% (active) | inactive | inactive | inactive | inactive
4 | c1ccc(Oc2ccc(Nc3nc(NCCc4cnc[nH]4)nc(NC4CCCC4)n3)cc2)cc1 | 23% | -5% | 6 | 97% (active) | inactive | inactive | inactive | inactive
5 | Cc1cnc(C(=O)Nc2cccc(-c3ccc(-c4nc5ccc(C(F)(F)F)cc5[nH]4)s3)c2)cn1 | 14% | 35% | -7 | 86% (active) | inactive | inactive | inactive | inactive
6 | COc1cc(Nc2nccc(N3CCC(NC(=O)C(C)c4ccc(Cl)cc4)C3)n2)cc(OC)c1OC (stereo not drawn) | 90% (active) | 2% | -7 | 97% (active) | inactive | inactive | inactive | inactive
7 | NC(=O)c1cccc(C(=O)Nc2cccc(-c3cccc(-c4nc5ccccc5[nH]4)c3)c2)c1 | 78% (active) | 32% | 2 | 100% (active) | inactive | inactive | inactive | inactive
8 | Cc1nc(N)nc(N)c1-c1cccc(Cl)c1 | -1% | 60% (active) | 2 | 88% (active) | inactive | inactive | inactive | inactive
9 | CCCCc1ccc(Cc2cnc3nc(N)nc(N)c3c2C)cc1 | 5% | 64% (active) | 5 | 96% (active) | inactive | inactive | inactive | inactive
10 | C[C@@H](C(=O)N1CCOCC1)N1CC[C@H](NS(=O)(=O)c2ccc3ccnc(N)c3c2)C1=O | 61% (active) | -6% | -4 | 84% (active) | inactive | inactive | inactive | inactive
11 | O[C@H]1[C@H](OCc2ccc(-c3ccccc3)cc2)CC[C@@H]1N1CCCCC1 | 101% (active) | 9% | 9 | 96% (active) | inactive | inactive | inactive | inactive
12 | c1ccc(CN2CCc3cc4nccc(N5CCNCC5)c4cc32)cc1 | 99% (active) | 9% | -4 | 100% (active) | inactive | inactive | inactive | inactive
13 | CCOC(=O)N1CCN(CCCNc2c3ccccc3nc3ccccc23)CC1 | 20% | 5% | 2 | 90% (active) | inactive | inactive | inactive | inactive
14 | CCSc1ccccc1CON1C(N)=NC(N)=NC1(C)C | 10% | 62% (active) | -3 | 96% (active) | inactive | inactive | inactive | inactive
15 | COc1ccc(NC(=O)NC2CCN(c3ccnc4ccccc34)C2)cc1 (stereo not drawn) | -1% | 3% | 2 | 94% (active) | inactive | inactive | inactive | inactive
16 | Cc1cc(=O)c(-c2ccc(OCc3ccc(OC(F)(F)F)cc3)cc2)c(C)[nH]1 | 92% (active) | 3% | 3 | 97% (active) | inactive | inactive | inactive | inactive
17 | N#Cc1cc(C(=O)Nc2ccccc2)c(N)nc1SCC(=O)Nc1ccc(Br)cc1 | 66% (active) | 11% | 1 | 101% (active) | inactive | inactive | inactive | inactive
18 | CC1(C)N=C(N)N=C(N)N1OCCc1cccc2ccccc12 | 97% (active) | 57% (active) | -2 | 95% (active) | inactive | inactive | inactive | inactive
19 | COc1ccc2nccc(N(C)CC3(O)CCC(NCc4cc5c(cn4)OCCO5)CC3)c2n1 (stereo not drawn) | 14% | 1% | -2 | 99% (active) | inactive | inactive | inactive | inactive
20 | CCCCC1=CC2C(=O)C(C(=O)OC)=CN=C2C=C1OCc1ccccc1 (stereo not drawn) | 98% (active) | 7% | 2 | 99% (active) | inactive | inactive | inactive | inactive
21 | COc1cc2nc(N3CCN(C(=O)c4c(Cl)nsc4-c4ccccc4Cl)CC3)nc(N)c2cc1OC | 101% (active) | 57% (active) | -6 | 100% (active) | inactive | inactive | inactive | inactive

Row | Structure (SMILES) | growth inhibition [1] | inhibition [2] | inhibition [3] [%] | growth inhibition [4] | outcome [5] | outcome [6] | outcome [7] | outcome [8]
22 | Cn1cnc(CCNC(=O)c2cccc(-c3csc(-c4nc5ccccc5[nH]4)c3)c2)c1 | 26% | 33% | 0 | 101% (active) | inactive | inactive | inactive | inactive
23 | Cn1cccc1C(=O)C(=O)Nc1ccc(-c2ccc(-c3nc4ccc(F)cc4[nH]3)cc2)cc1 | 33% | 44% | -3 | 92% (active) | inactive | inactive | inactive | inactive
24 | CC(=O)Nc1ccc(CN2CCC(NC(=O)c3ccc(-c4cccc(Cl)c4)s3)CC2)cc1 | 59% (active) | 34% | 3 | 97% (active) | inactive | inactive | inactive | inactive
25 | C=C[C@]1(C)C[C@@H](OC(=O)CS[C@H]2CN3CC[C@H]2C3)[C@@]2(C)C3C(=O)CC[C@@]3(CC[C@H]2C)[C@@H](C)[C@@H]1O (stereo partly drawn) | 75% (active) | 18% | 4 | 91% (active) | inactive | inactive | inactive | inactive
26 | Cc1ccc(Cl)cc1N1CCN(CCCNC(=O)C2CCN(c3nc4ccccc4[nH]3)CC2)CC1 | -3% | 41% | -1 | 88% (active) | inactive | inactive | inactive | inactive
27 | COc1cc(C)nc2ccc(NC(=O)Nc3ccc4nc(C)cc(OC)c4c3)cc12 | 83% (active) | 79% (active) | -7 | 102% (active) | inactive | inactive | inactive | inactive
28 | CCOC(=O)c1c[nH]c2c(ccc3ccccc32)c1=O | 96% (active) | -5% | 3 | 96% (active) | inactive | inactive | inactive | inactive
29 | O=C(Nc1cccc(CN2CCCN(Cc3ccc(F)cc3)CC2)c1)c1cc2ccccc2s1 | 36% | 29% | -9 | 91% (active) | inactive | inactive | inactive | inactive
30 | Fc1ccc2nc(-c3ccc(-c4ccc(CNCc5cnn(-c6ccccc6)n5)cc4)cc3)[nH]c2c1 | 47% | 41% | 1 | 98% (active) | inactive | inactive | inactive | inactive
31 | CCCNCCc1ccc(NS(=O)(=O)c2cccc(-c3ccc(Cl)cc3)c2)cc1 | 36% | 36% | 0 | 101% (active) | inactive | inactive | inactive | inactive
32 | Cc1ccc(O)cc1Nc1ccnc2ccc(-c3csc(CNCCN4CCOCC4)n3)cc12 | 97% (active) | -24% | -2 | 101% (active) | inactive | inactive | inactive | inactive
33 | COc1ccc(-c2ccc(CNC3Cc4ccccc4C3)cc2)cc1S(=O)(=O)NCCN1CCCC1 | 99% (active) | 30% | 3 | 100% (active) | inactive | inactive | inactive | inactive
34 | O=c1ccc(CNc2nc(NCCc3ccccc3)nc3cc(Cl)ccc23)c[nH]1 | 78% (active) | 21% | 3 | 95% (active) | inactive | inactive | inactive | inactive
35 | COc1ccc(NC(=O)C2c3ccccc3C(=O)N(C3CCCC3)C2c2cccs2)c(OC)c1 (stereo not drawn) | 54% (active) | 3% | 4 | 84% (active) | inactive | inactive | inactive | inactive
36 | CCCCN(CCCC)CCCCNc1c2ccc(Cl)cc2nc2ccc(OC)cc12 | 96% (active) | 68% (active) | 2 | 101% (active) | inactive | inactive | inactive | inactive
37 | COc1ccc(CNCc2ccc(F)cc2)cc1-c1ccc(S(=O)(=O)NCCN2CCCC2)s1 | 65% (active) | 61% (active) | -1 | 101% (active) | inactive | inactive | inactive | inactive
38 | Cc1cc(OCC2CCCN(c3ncc(C(=O)NC4CC4)cc3Cl)C2)ccc1F (stereo not drawn) | 68% (active) | 3% | -1 | 88% (active) | inactive | inactive | inactive | inactive
39 | O=C(NC1CCN(CC2(c3ccccc3)CCCC2)CC1)c1[nH]ncc1Cl | 87% (active) | -3% | 5 | 83% (active) | inactive | inactive | inactive | inactive
40 | O=C(Nc1ccc(-c2nc3ccccc3[nH]2)cc1)C1CCN(Cc2ccc(F)cc2)CC1 | 91% (active) | 13% | 1 | 102% (active) | inactive | inactive | inactive | inactive
41 | COc1ccc2nc(C)cc(NN=Cc3ccccc3[N+](=O)[O-])c2c1 | 99% (active) | 2% | -2 | 101% (active) | inactive | inactive | inactive | inactive
